Most compounds without a hit are left out; they make up all but 2.3% or so of the library.
Rango dissoc inh – qHTS Assay for Inhibitors of RanGTP induced Rango (Ran-regulated importin-beta cargo) - Importin beta complex dissociation. Snurportin-1 (Homo sapiens) + GTP-binding nuclear protein Ran (Homo sapiens) + Importin …. Biochemical FRET Rango-importin beta, RanGTP-induced dissociation. Potency, µM (titrated, usually from 46.1 µM), inactives show at the highest dose activity change, negative = inhibition. actives 0.071% (n = 340,000); calls by dose curve; also: % of control where 0% means no effect; nearly all actives have a fitted effect of over 45% in size
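Compounds preincubate 5 min with complex of recombinant Rango and importin beta in PBS with 1 mM DTT. Ran (0.6 uM) loaded with 2 mM GTP plus 0.2 uM RCC1 starts dissociation; FRET is recorded 45 min later.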
A549 tox – Nrf2 qHTS screen for inhibitors: counterscreen for cytotoxicity. A549 ARE-Fluc cells, CellTiter-Fluor viability, 18-24 h. Potency, µM (series often up to 46 µM), without a hit: at the highest dose activity change, negative = cytotoxicity, most hits filed as inhibitors. actives 0.16% (n = 390,000). AID 504648, 2011; also: % is scaled to controls: 0 for no effect and ±100 for the full control effect
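Cytotoxicity counterscreen: CellTiter-Fluor fluorescence was measured in A549 ARE_Fluc cells after 18-24 h of compound exposure in a concentration series. The subsequent BugLite luminescent read reports ARE-luciferase activity.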
Nrf2 block – Nrf2 qHTS screen for inhibitors; Potency, µM (top dose mostly 46 µM), inactives show at the highest dose activity change, negative = inhibition, actives largely listed as inhibitors; A549 ARE-Fluc reporter, luciferase luminescence, 18-24 h; actives 2.1% (n = 360,000); also: % is scaled to controls: 0 for no effect and ±100 for the full control effect; nearly all actives have a fitted effect of over 60% in size
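Nrf2 activity is the BugLite luminescence, read 15 min after reagent at room temperature, following CellTiter-Fluor cytotoxicity readout (30 min, 37C). Compound titrations were applied for 18-24 h to 5000 A549 ARE_Fluc cells/well in 5% FBS OPTI-MEM.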
Rango-impB inh – qHTS Assay for Inhibitors of Rango (Ran-regulated importin-beta cargo) - Importin beta complex formation. Importin subunit beta-1 (Homo sapiens), Q14974. Rango CFP/YFP FRET sensor + importin beta, 45 min. Potency, µM (doses to about 92.2 µM), for the others: at the highest dose inhibition of complex formation. actives 0.031% (n = 340,000). AID 540263, 2011; calls by dose curve;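 also: 0% = DMSO wells and 100% = buffer wells lacking importin beta; nearly all actives have a fitted effect of over 15% in size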
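Inhibition scored from the CFP 486 nm/YFP 530 nm FRET ratio 45 min after adding 0.125 microM importin beta to 50 nM Rango biosensor preincubated 5 min with compound (room temperature, PBS with DTT, Tween-20, BSA). No-importin wells as positive control.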
Nrf2 activator – qHTS of Nrf2 Activators; AREc32 ARE-luciferase reporter (MCF7-derived line), luminescence, 24 h; AID 624171, 2012; actives 0.31% (n = 410,000); Potency, µM (doses to about 46.1 µM), without a hit: top-dose activation, actives largely listed as activators; also: % of control where 0% means no effect; nearly all actives have a fitted effect of over 65% in size
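Each well held 1000 AREc32 cells, which were incubated with compound for 24 hr at 37 deg C after overnight attachment, and ARE reporter activity was quantified by firefly luciferase luminescence.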
* hit, by the source's call; ? = inconclusive; . = not tested or not shown; [ ] = dose if it differs, or a comment. Unless noted, calls follow the shape of the dose curve; as a rule, active = well fitted curve in the direction sought with a large enough effect; inconclusive = small, poorly fitted or top-dose-only effect, or another doubt; inactive = no such curve, though single readings can be large; an effect the other way counts as inactive or inconclusive. Potency is read from the fitted curve at half-maximal effect.

SMILES	Rango dissoc inh	A549 tox	Nrf2 block	Rango-impB inh	Nrf2 activator
COc1ccc(N(C)S(=O)(=O)c2cccc(C(=O)OCC(=O)c3c(N)n(C)c(=O)n(C)c3=O)c2)cc1	8.6%	-11.5%	20.6µM*	-2.9%	0.2%
Cc1ccc(S(=O)(=O)N2C(=O)c3cccc4cccc2c34)cc1	3.7%	?	14.6µM*	0.3%	-0.1%
COc1cc(SC)ccc1C(=O)Nc1cccc(C)n1	14.4%	3.8%	?	1.1%	1.2%
Cc1nc2c(=O)n(C)c(=O)n(C)c2nc1Cl	-12.5%	?	18.4µM*	-2.0%	?
CC(=O)c1ccc(NC(=O)c2ccc(-c3nc(CSc4ccccc4)c(C)o3)cc2)cc1	.	0.9%	10.3µM*	.	0.7%
Cc1cccc(OCCn2c(NC(=O)c3ccco3)nc3ccccc32)c1	-1.7%	-4.3%	18.4µM*	?	4.9%
CCCc1nc2ccccc2c(C(=O)OCC(=O)NCc2ccc3c(c2)OCO3)c1CC	-6.5%	?	20.6µM*	-0.1%	-0.7%
Cc1ccc(OCCn2c(NC(=O)c3ccco3)nc3ccccc32)cc1	5.9%	-12.4%	-25.4%	-5.2%	3.9%
COc1ccc(Cl)cc1C(=O)Nc1ccc(-c2nnc3n2CCCCC3)cc1	.	-13.5%	23.1µM*	.	-0.4%
Cc1ccc(NC(=O)c2cnc3cc(C)ccn3c2=O)c(C)c1	.	-17.6%	?	.	2.6%
CCS(=O)(=O)Nc1ccc(-c2cc(-c3ccccc3)c3cc(C)ccc3n2)cc1	?	?	23.1µM*	?	7.0%
COc1cccc(-c2noc(-c3cc4ccccc4oc3=O)n2)c1OC	.	1.0%	?	.	11.2µM*
Cc1ccc(NC(=O)c2ccc(CNS(=O)(=O)c3ccc4c(c3)C(C)(C)C(=O)N4C)cc2)cc1F	.	-18.9%	23.1µM*	.	0.4%
O=C(C1CCC(CNS(=O)(=O)c2cccc3nsnc23)CC1)N1CC=C(c2ccccc2)CC1 (centres undefined)	-3.4%	-11.4%	20.6µM*	-0.4%	0.1%
CN(CC(=O)Nc1ccc(F)c(F)c1F)C(=O)/C=C/c1ccc(Cl)cc1	0.7%	2.7%	-15.9%	-2.5%	0.0%[9.22 µM]
CCOc1ccc(S(=O)(=O)Nc2nc3ccccc3nc2Nc2ccc(OC)cc2)cc1	.	-17.9%	25.9µM*	.	0.1%
CCOc1ccc(NC(=O)CN2C(=O)CSC2=O)cc1	-5.2%	-12.2%	7.8%	1.5%	0.3%
CC1=C(C(=O)OCc2ccccc2)C(c2cccc(Br)c2)NC(=O)N1 (centres undefined)	19.9%	-0.2%	-18.5%	4.1%	-0.2%
Cc1ccc(NC(=S)NC(NC(=O)c2ccccc2)C(Cl)(Cl)Cl)c(C)c1 (centres undefined)	-11.9%	?	20.6µM*	-2.7%	2.8%
CCOc1ccc(NC(=O)CSc2nccn(-c3ccc4c(c3)OCCO4)c2=O)cc1	-16.4%	-10.7%	2.1%	-0.1%	3.2%
COc1ccc(Nc2nc3ccccc3nc2NS(=O)(=O)c2cccs2)cc1	-11.2%	-19.5%	16.4µM*	-2.8%	0.4%
CC1(C)CC(=O)C(C=Nc2ccccc2C(=O)O)=C(O)C1	-16.1%	-0.1%	2.1%	-1.3%	0.4%
Cc1cc(C)c(NC(=O)CN2C(=O)CCSc3ccc(S(=O)(=O)N4CCCC4)cc32)c(C)c1	.	-1.2%	.	.	-0.4%
CC(C)(C)c1ccc(-c2nnc(SCCC#N)n2C2CCCC2)cc1	-5.5%	?	20.6µM*	2.5%	1.6%
COc1ccc2c(Sc3ccc(Cl)cc3)c(C(=O)N3CCCCC3)[nH]c2c1	.	-9.2%	20.6µM*	.	0.1%
COc1ccc2c(Sc3ccc(Cl)cc3)c(C(=O)N3CCC(C)CC3)[nH]c2c1	.	8.7%	?	.	6.1%
